G9a inh = blocks human histone lysine methyltransferase G9a | G9a H3K9 monomethylation, AlphaScreen, 2 h | Potency, µM (top dose mostly 102 µM), for the others: at the top dose activity, negative = inhibition, hits mostly inhibitors | 350,000 compounds, 8.8% hits | AID 504332; note: potency is the fitted concentration of half-maximal effect; % is set by controls: 0 for no effect and ±100 for the full control effect; nearly all actives have a fitted effect of over 75% in size
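Signal arises when biotinylated H3K9 peptide, once monomethylated, bridges streptavidin donor and antibody-captured acceptor beads. Enzyme at 20 nM was preincubated 15 min with test compounds; peptide 500 nM and SAM 20 uM then reacted for 2 h.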
JMJD2A Tudor = blocks the human JMJD2A Tudor domain; Potency, µM (doses to about 114 µM), for inactives: at the top dose activity change, negative = inhibition, most hits filed as inhibitors; AID 504339; AlphaScreen JMJD2A-Tudor / H3K4me3 peptide binding; O75164; 390,000 compounds, 4.4% hits; note: potency is the fitted concentration of half-maximal effect; % is set by controls: 0 for no effect and ±100 for the full control effect; nearly all actives have a fitted effect of over 50% in size
BAZ2B inh = blocks human BAZ2B. Q9UIF8. AlphaScreen BAZ2B-H3K14Ac peptide displacement. Potency, µM (doses to about 114 µM), for the others: at the highest dose activity change, negative = inhibition, actives largely listed as inhibitors. 360,000 compounds, 4.4% hits. AID 504333; note: potency is the fitted concentration of half-maximal effect; % is set by controls: 0 for no effect and ±100 for the full control effect; nearly all actives have a fitted effect of over 60% in size
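BAZ2B 50 nM plus b-H3(5-23)K14Ac 50 nM, PBS pH 7.4/0.01% Tween-20, 30 min RT; compound added (max 110 uM), 30 min RT; streptavidin donor/Ni-chelate acceptor beads 10 ug/mL final, 20 min dark; AlphaScreen read.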
Six1-Eya2 inh = blocks human Six1 binding to Eya2; AlphaScreen GST-Six1/His-Eya2 binding, biochemical; active compounds read low; 360,000 compounds, 0.56% hits; Q15475+O00167; activity change, % (no concentration beside the values); in the data active = activity change below about -65%; inconclusive = mostly about -30% to -63%; note: % is set by controls: 0 for no effect and ±100 for the full control effect
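Six1/Eya2 binding was read as AlphaScreen signal after compounds were pinned into GST-Six1 plus His-tagged Eya2 (5X stock 250/500 nM) in pH 8.0 Tris/NaCl/TCEP buffer, beads added, then incubated 1 h, 37 C, dark.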
HP1b chromo inh = inhibitors of HP1-beta chromodomain binding to methylated histone tails. 390,000 compounds, 0.56% hits. P83916. AlphaScreen HP1-beta / biotin-H3K9me3 peptide binding. Potency, µM (series often up to 114 µM), without a hit: at the top dose activity change, negative = inhibition, hits mostly inhibitors; note: potency is the fitted concentration of half-maximal effect; nearly all actives have a fitted effect of over 70% in size
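Compound inhibition of the preformed complex between 50 nM HP1-beta and 50 nM biotinylated H3K9me3 peptide was read by AlphaScreen. Buffer was PBS pH 7.4 with 0.01% Tween-20. Incubations ran 30 min at room temperature, with 10 ug/mL donor/acceptor beads.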
CtBP-E1A inh = blocks the CtBP interaction with E1A | AlphaScreen GST-E1A/His-CtBP binding, 1536-well; active compounds read low | 340,000 compounds, 0.49% hits | activity change, % (no concentration beside the values); in the data active = activity change below about -65%; inconclusive = mostly about -30% to -63%; note: % is set by controls: 0 for no effect and ±100 for the full control effect
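AlphaScreen with 125 nM GST-E1A and 125 nM His-CtBP (5X stocks) in Tris pH 8.0, 300 mM NaCl, BSA, Tween 20, TCEP. Compounds preincubated 2 h at 37 deg C, then glutathione donor/nickel acceptor beads added for 1 h at 37 deg C in dark.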
An asterisk follows results filed as active; u = inconclusive; x = no result shown; [ ] = remark or other dose. This is a sample that favours compounds with a hit; in the whole collection about 10% have one here. Unless noted, calls come from the whole dose curve; as a rule, active = well fitted inhibition curve with a large enough effect; inconclusive = small, poorly fitted or top-dose-only effect; inactive = no such curve, though single readings can be large or run the other way.

SMILES | G9a inh | JMJD2A Tudor | BAZ2B inh | Six1-Eya2 inh | HP1b chromo inh | CtBP-E1A inh
Cc1cc2c(s1)c1cnn(Cc3ccccc3Br)c(=O)c1n2C | x | -20% | x | x | x | x
CC(=O)Nc1ccc(N2Cc3ccccc3C2)cc1 | x | -33% | 79µM* | 17 | 5% | -11
Cc1ccc(NC(=O)CCNC(=O)c2ccc(Cl)cc2)cc1C | -4%[2.33 µM] | -21% | 2% | 2 | 22% | -1
Cc1c(Cl)cccc1NC(=O)c1cc2nc(-c3ccc4c(c3)OCO4)cc(C(F)(F)F)n2n1 | 2%[59 µM] | -12% | 0% | x | 38% | x
O=c1c2oc3ccccc3c2ncn1Cc1ccc(Cl)cc1 | 19% | -9% | 9% | 1 | 10% | 8
Cc1ccc(C)c(NC(=O)CSc2sc3c(O)cc(=O)[nH]c3c2C#N)c1 | -5%[59 µM] | -23% | 50µM* | -3 | 10% | 0
CC1(C)CC(=O)C2=C(C1)OC(N)=C(C#N)C2C#Cc1ccccc1 (centres undefined) | 14µM* | -25% | u | -3 | 42% | 3
CSc1ccc(C(=S)N2CCCCCC2)cc1 | 32µM* | -18% | -10% | -2 | 42% | -12
CC(=O)Nc1ccc(SCC(=O)c2cc(C)n(-c3ccccc3)c2C)cc1 | u | -23% | 45µM* | -1 | 4% | -1
CCOC(=O)C1=NN(C(C)=O)C2C(=O)N(CC)C(=O)C12 (centres undefined) | -5% | -9% | -3% | -5 | 56% | x
C/C(=N/Nc1ccccc1C(=O)O)c1cccs1 | u | -29% | u | -14 | 8% | -1
O=C(O)CSc1nnc(-c2cccs2)n1-c1ccc(Cl)cc1 | u | 18µM* | -18% | -2 | u | 2
CN(C)CCN1C(=O)C(=O)/C(=C(/O)c2ccc3c(c2)OCCO3)C1c1ccccn1 (centres undefined) | 32µM* | -31% | 56µM* | -16 | 26% | 0
COc1cc(/C=C2\SC(=S)N(CCC(=O)NCCc3ccccc3)C2=O)cc(OC)c1OC | -2% | -1% | 2% | -1 | 12% | -17
COC(=O)CNC(=O)Nc1cc(C(=O)NCc2ccc(C)cc2)ccc1N1CCCC1 | 9%[59 µM] | -10% | -10% | x | 26% | x
CN(C)C(=O)Nc1ccccc1CC[N+](=O)[O-] | -18% | -3% | -14% | -1 | 20% | -3
CC1=C(C(=O)Nc2cc(C(=O)N3CCN(c4cccc(C)c4)C(C)C3)ccc2C)SCCO1 (centres undefined) | 35µM* | u | u | -18 | -7% | -21
OCCNCC(O)CN1c2ccccc2Sc2ccccc21 (centres undefined) | 13%[59 µM] | -34% | u | -2 | -13% | -3
CCN(Cc1ccccc1)C(=O)C1CCN(C/C(C)=C/c2ccccc2)CC1 | 35µM* | 16µM* | u | 1 | -24% | 10
CCN(CC)c1ccc(NC(=O)CN(C)Cc2cccs2)cc1 | 8.9µM* | 40µM* | 32µM* | u | 45µM* | u
Cc1csc2nc(CNC(=O)C3CC=CCC3C(=O)O)cn12 (centres undefined) | 16%[59 µM] | -23% | -4% | -3 | 32% | 10
CC(=O)Nc1ccc(C(=O)NC2CCSc3ccccc32)cc1 (centres undefined) | 14µM* | -22% | -10% | 3 | 26% | -1
CON(C)c1nc(OCCNC(=O)OCc2ccc(Cl)cc2Cl)nc(N(C)C)n1 | 4% | -18% | -7% | 2 | 11% | 0
Cc1ccc(S(=O)(=O)c2nnn3c2nc(N2CCN(c4ccc(F)cc4)CC2)c2cc(Cl)ccc23)cc1C | 8%[59 µM] | -6% | 1% | x | 25% | x
O=C(COc1ccc(Br)cc1Br)NC(=S)N1CCCc2ccccc21 | 8.9µM* | 50µM* | 50µM* | -16 | -6% | -1
SMILES | G9a inh | JMJD2A Tudor | BAZ2B inh | Six1-Eya2 inh | HP1b chromo inh | CtBP-E1A inh
Cc1ccc2c(c1)c1c(c(=O)n(-c3ccccc3C)c(=O)n1Cc1cccc(F)c1)n2C | -25%[59 µM] | -13% | -25% | x | 45% | x
CN1CCN(C(CNC(=O)c2cccc(F)c2)c2ccc3c(c2)OCO3)CC1 (centres undefined) | -2%[59 µM] | 5% | 2% | x | 36%[57 µM] | x
c1ccc(COc2ccc(OCCCCN3CCCC3)cc2)cc1 | 22µM* | 1.4µM* | 56µM* | -6 | u | 5
CN(C)CC/C=C1/c2ccccc2Sc2c(O)cc(Cl)cc21 | 25µM* | u | u | u | -22% | u
Cc1cc(/C=N/n2cnnc2)c(O)c([N+](=O)[O-])c1 | 0%[59 µM] | -7% | u | 0 | 4% | -8
Cc1cccc(NC(=O)CSc2n[nH]c(-c3ccncc3)n2)c1C | u | -1% | -25% | -1 | 37% | 3
O=C(Nc1ccc(Nc2ccccc2)cc1)c1cccc(F)c1 | x | u | -15% | -17 | 5% | -14
OCC1CCCN(C(=S)Nc2ccc(Nc3ccccc3)cc2)C1 (centres undefined) | 18µM* | u | u | -29 | u | u
FC(F)(F)c1ccc(Cl)c(N/N=C/c2ccc(N3CCOCC3)s2)c1 | 4µM* | u | -31% | -3 | -12% | -7
CC1(C)CC(=O)C2=C(C1)NC(Nc1nc3ccccc3o1)=NC2c1cccnc1 (centres undefined) | x | -13% | x | x | 29% | x
CCOC(=O)/C=C/C(=O)Nc1ccc(S(=O)(=O)N(C)c2ccccc2)cc1 | 45µM* | -29% | -17% | -1 | 8% | -1
NC(=O)c1cc([N+](=O)[O-])c(Cl)cc1NCc1ccccn1 | 11%[2.33 µM] | 56µM* | 79µM* | -18 | 10% | u
O=[N+]([O-])c1cc(S(=O)(=O)C(F)(F)F)ccc1Sc1nc2ccccc2s1 | -6%[0.501 µM] | 35µM* | 7.9µM* | -2 | u | 2
Cc1cc[n+](CC(=O)c2ccc(NC(=O)c3ccccc3)cc2)c2ccccc12 | 40µM* | u | u | -7 | 13% | -4
Cc1c(C(=O)N/N=C/c2ccc(O)cc2)sc(=S)n1C | 4%[59 µM] | 1% | 1% | -18 | 12% | -7
CCc1ccc(C2=NNC(=Nc3c(C)n(C)n(-c4ccccc4)c3=O)SC2)cc1 | 25µM* | -25% | -33% | 11 | -15% | -9
CC(C)(C)NC(=O)C(=O)NNC(=O)c1ccccc1Br | 22µM* | -20% | u | 13 | 24% | 9
Cc1ccc(NC2Sc3ccccc3NC2=O)cc1 (centres undefined) | 1.8µM* | 50µM* | -35% | -2 | 45µM* | 14
N#Cc1ccc[n+](CC(=O)c2ccc(NC(=O)c3ccccc3)cc2)c1 | 45µM* | 1% | 0% | 4 | 46% | -1
COC(=O)CSc1ncc(S(=O)(=O)c2ccccc2)c(=O)[nH]1 | 9% | -18% | -2% | -3 | 29% | 6
